Compound activity: PubChem BioAssay, ICCB-Longwood Screening Facility, Harvard Medical School
This is one part of a sample in which hits are shown more often than they occur.
MgrA DNA FP: modulators of Staphylococcus aureus MgrA DNA binding; fluorescence polarization; AID 602314; hit rate 0.13% among 84,000; inhibition, % (no concentration beside the values); in the data active means inhibition above about 30%, passing the limit was not always enough;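 further: higher means less MgrA bound to DNA so lower polarization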
Numbers stand for hits; - = inactive; + = active, no number.

SMILES	MgrA DNA FP
COc1ccc(/C=C/C(=O)N2CCN=C2c2ccccc2)cc1OC	-
O=C1c2cccc3c([N+](=O)[O-])ccc(c23)C(=O)N1Cc1cccnc1	60
O=c1c(-c2ccc(Oc3ccccc3)cc2)[n+]([O-])c2ccccc2n1O	-
CC(C)(C)C1(C)OC(CO)C(CO)O1 (centres undefined)	-
CC(C)(C)c1ccc(Oc2ncccc2[N+](=O)[O-])cc1	-
COCCOC(=O)C1=C(N)OC2=C(C(=O)CCC2)C1c1ccc(Cl)cc1 (centres undefined)	-
O=C1c2cccc3cc([N+](=O)[O-])cc(c23)C(=O)N1Cc1ccncc1	-
COc1cccc2c1C(=O)c1c(O)c3c(c(O)c1C2=O)C[C@@](O)(C(=O)CO)C[C@@H]3O[C@H]1C[C@H](N)[C@H](O)[C@H](C)O1	+
COc1ccc(C(C)C)cc1S(=O)(=O)N1CCCCC1C (centres undefined)	-
CCC(=O)Nc1cc2nc3[nH]c(=O)n(C4CCCCCC4)c(=O)c3nc2cc1C	-
Fc1ccc(-c2nc3c4ccccc4c4ccccc4c3[nH]2)cc1	-
FC(F)(F)c1cc(-c2noc(CN3CCOCC3)n2)cc(C(F)(F)F)c1	-
CC(C)c1cc2cc(/C=C/C(=O)O)c(O)cc2o1	60
O=C1COc2ccc(C(=O)CSc3nnc(-c4ccoc4)c(-c4ccoc4)n3)cc2N1	-
CCSc1nc(C)c2cc(OC)ccc2n1	-
CCN(CC)CCCC(C)Nc1c2ccc(Cl)cc2nc2ccc(OC)cc12 (centres undefined)	60.5
CC1=C(C)C(=O)N(CCC(=O)O)C1=O	-
N#Cc1c(-c2cccs2)cc(-c2ccccc2)[nH]c1=O	-
